# Laboratory results published in the OligoGym collection.
# Molecular target: NARF
# Assay: pooled miR-30 sensor sort-seq; sequence = guide strand
# Details: shRNA
# Also: reference of the scale not given here.
row,Sequence,sensor-assay potency score (higher = more potent)
1,TTTAGCAGCAAAATAAGGCAAA,-0.927
2,AAATCCGCAGCTATCGTCGTAT,-0.245
3,TTTCTTACTACATTCCTTGCGC,0.306

# Molecular target: NAT8L
# Assay: as above
# Details: shRNA
row,Sequence,sensor-assay potency score (higher = more potent)
1,TTGTCCTCCTCGTGGGCCCGTG,-1.12
2,TCTTAGGGTACAAACTACCGTT,-0.674
3,TAACTTATTAGAAAATGTGTTG,-0.872
4,TTAACAAAATCTGAGCTGCAAG,-1.08
5,TTCTCTGTCCCTTCGCTCGCTT,-0.787
6,TGAGTCCACAGACATCCGCAGC,-1.61
7,TGCCTCGGAAACGTGAGTCCAC,-0.669
8,ATCCGCAGCAGCTCCACCGTGT,-0.56
9,TACAGTCTACAAAACTCCCATC,-1.25
10,TAGCGGTGGTAGCGGACCTGGA,-1.68
11,TTGTGCACCACGGCGAACTCCA,-0.938
12,TTGGCGATGCCCTTGCCTCGGA,-0.817

# Molecular target: NAT9
# Assay: as above
# Details: shRNA
row,Sequence,sensor-assay potency score (higher = more potent)
1,TCTGATTTCATCCACTCGTGGT,-0.312
2,TTGTCTGCATCTTCCTGCCAGC,-1.08
3,TGAAGTTTCTGGAACATCCGGA,0.756
4,ATCCACTCGTGGTACCTGCTGG,-0.384
5,TTCATCCACTCGTGGTACCTGC,-1.04
6,TCAAACGCTGCAGCTCCTCTGA,-0.784
7,TAAGGCTTCTCTTCCACGTGGC,0.678
8,TACACTTGTCTGCATCTTCCTG,-0.99
9,TTGTTCACATGCAGTCTGCTGT,-0.324
10,TGAAGGTACACTTGTCTGCATC,-1.11
11,ACACTTGTCTGCATCTTCCTGC,0.498
12,TAGATCTGTGAGGAAGAGGTTC,-0.334

# Molecular target: NBPF1
# Assay: as above
# Details: shRNA
row,Sequence,sensor-assay potency score (higher = more potent)
1,TTCGTCTCTGCCTTCTCGCTGG,0.0322
2,TTTATGAGGTCTTCGCACTCTT,0.0563
3,TTATGAGGTCTTCGCACTCTTC,-1.54
4,TTGGTCTTCTTCCTCTTCCTGG,-0.175
5,TAAAATGTTCGTCTCTGCCTTC,-0.476
6,TTTTCTTCGTTGATCTTCTTCC,-0.0891
7,TTGATTTCTAAAATGTTCGTCT,0.0571
8,TCTTCGTTGATCTTCTTCCCCT,-0.277
9,TTCGTTGATCTTCTTCCCCTTC,-0.152

# Molecular target: NCAPG2
# Assay: as above
# Details: shRNA
row,Sequence,sensor-assay potency score (higher = more potent)
1,AACATCTTTACACACAGTCAGG,-1.69
2,TTGTCGTGGAGACTGTATCTGA,-0.323
3,TTGATGGTGAAAGTAACTCAGA,-1.15
4,TTCTGAGCAGAACTTGTGCTGA,-0.264
